ELG1 genotox = genotoxicity induction in ELG1-luciferase HEK293T cells | 1.3% of 330,000 active | HEK293T ELG1-luciferase reporter, luminescence, 16 h | Potency, µM (doses to about 46 µM), for the others: at the highest dose activity change, positive = activation, actives largely listed as activators; further: % of control where 0% means no effect; nearly all actives have a fitted effect of over 60% in size
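Genotoxic stress is detected as increased luminescence from luciferase-tagged ELG1 in HEK293T cells, measured with ONE-Glo after a 16 hr treatment at 37 °C.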
ELG1 DNA repair = ELG1-dependent DNA repair inhibition | 2.3% of 330,000 active | AID 504467 | Potency, µM (top dose mostly 46.1 µM), for inactives: at the highest dose activity change, negative = inhibition, hits mostly inhibitors | HEK293T ELG1-luciferase reporter, luminescence, 16 h; DNA damage induced by 5-fluorouridine; further: on the % scale 0 is the no-effect control and ±100 the full control effect; nearly all actives have a fitted effect of over 55% in size
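Reporter activity after DNA damage by 5-fluorouridine is monitored. Compound-treated cells incubate 16 hr at 37 °C, then ONE-Glo is added for 30 min before luminescence reading.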
FLuc counter = counter-screen for miR-21 project: firefly luciferase inhibitors or activators; P08659; purified FLuc, Km substrates, luminescence inhibition; Potency, µM (highest dose often 57.5 µM), without a hit: at the top dose activity change, negative = inhibition, actives largely listed as inhibitors; 6.9% of 360,000 active;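 further: plate controls were vehicle for no effect and reference inhibitor for full effect; nearly all actives have a fitted effect of over 55% in size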
Target sequence (P08659 whole entry, looked up): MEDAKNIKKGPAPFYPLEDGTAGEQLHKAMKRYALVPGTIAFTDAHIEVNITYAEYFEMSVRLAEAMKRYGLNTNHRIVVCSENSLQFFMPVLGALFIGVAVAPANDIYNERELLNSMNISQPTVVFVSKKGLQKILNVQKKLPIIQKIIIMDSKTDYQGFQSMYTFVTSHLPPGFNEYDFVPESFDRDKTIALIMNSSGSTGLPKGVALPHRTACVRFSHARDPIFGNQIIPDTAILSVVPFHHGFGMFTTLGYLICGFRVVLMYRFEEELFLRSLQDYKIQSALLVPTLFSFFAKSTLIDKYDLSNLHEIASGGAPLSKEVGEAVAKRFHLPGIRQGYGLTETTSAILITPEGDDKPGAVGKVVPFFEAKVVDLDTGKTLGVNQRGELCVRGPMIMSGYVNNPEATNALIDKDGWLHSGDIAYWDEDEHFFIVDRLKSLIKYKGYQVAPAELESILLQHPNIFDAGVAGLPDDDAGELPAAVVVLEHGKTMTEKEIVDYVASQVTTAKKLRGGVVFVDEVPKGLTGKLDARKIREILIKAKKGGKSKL
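Purified P. pyralis luciferase (10nM final) with 10uM D-luciferin and 10uM ATP (Km levels) in 50mM Tris acetate pH 7.5, 10mM Mg acetate, 0.01% Tween-20, 0.05% BSA; qHTS 6-point titration, ~60 µM downward; luminescence read.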
NPC1 promoter act = NPC1 promoter activation; Huh7 NPC1 promoter luciferase reporter, 24 h; Potency, µM (highest dose often 9.22 µM), for the others: at the highest dose activation, actives largely listed as activators; 2.4% of 320,000 active; AID 485313; further: % of control where 0% means no effect; nearly all actives have a fitted effect of over 60% in size
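Cells: Huh7 expressing luciferase under the NPC1 promoter, 1500/well. Seeded 2 h, compound added, incubated 24 h at 37 °C. Luciferase reagent, 10 min ambient, then luminescence.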
SMN2 splice enh = enhancers of SMN2 splice variant expression. 2.8% of 210,000 active. Potency, µM (doses to about 46.1 µM), inactives show at the top dose activity change, positive = activation, hits mostly activators. HEK293 SMN2-luciferase splicing reporter, luminescence, 30-36 h. AID 1458; further: % of control where 0% means no effect; nearly all actives have a fitted effect of over 55% in size
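qHTS luciferase splicing reporter: luminescence rises when SMN2 exon 7 is included in transfected HEK293 cells. Compound exposure lasted 30-36 h at 37C, with 4.5 mM final sodium butyrate as control, followed by a ONE-Glo read.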
Rab9 prom act = activates the Rab9 promoter; Huh7 Rab9 promoter-luciferase reporter, luminescence, 24 h; Potency, µM (series often up to 9.22 µM), for inactives: top-dose activation, negative = inhibition, most hits filed as activators; 2.8% of 320,000 active; AID 485297; further: % of control where 0% means no effect; nearly all actives have a fitted effect of over 60% in size
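Cell-based reporter: Huh7 stable for Rab9 promoter-driven luciferase, plated in reduced-serum medium with 10% FBS at 1500 cells/well, compound-treated 24 h at 37 °C, luminescence read after 10 min reagent.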
Numbers without * were called inactive; ? = inconclusive; · = no result shown; [ ] = dose if it differs, or a comment. Hits are enriched below; roughly 9.3% of the tested compounds scored in any of these assays. The call rests on the fitted dose curve; in most records, active means well fitted curve in the direction sought with a large enough effect; inconclusive means small, poorly fitted or top-dose-only effect, or another doubt; inactive means no such curve, though single readings can be large; an effect the other way counts as inactive or inconclusive. Potency means the concentration at half of the fitted maximal effect.

SMILES	ELG1 genotox	ELG1 DNA repair	FLuc counter	NPC1 promoter act	SMN2 splice enh	Rab9 prom act
CCN(C(=O)c1ccc2c(=O)n3c(nc2c1)CCCCC3)c1ccccc1C	-5%	?	0%	0%	·	-1%
O=C1NC(=O)/C(=C\c2ccc(Sc3ccc(Cl)cc3)o2)N1	-4%	18%	5%	2%	-31%	2%
O=C(NNC(=O)c1ccc(O)cc1O)c1ccc(-c2ccccc2)cc1	-4%	-18%	19µM*	-6%	·	-5%
CC(OC(=O)c1c2c(nc3ccccc13)/C(=C\c1ccc3c(c1)OCO3)CCC2)C(=O)Nc1ccc(S(N)(=O)=O)cc1 (centres undefined)	-1%	?	?	-15%	-14%	0%
O=C(Cc1ccsc1)NCC(c1ccco1)N1CCCCC1 (centres undefined)	0%	0%	-1%	1%	-10%	4%
O=C(NCCc1nc2ccccc2[nH]1)c1ccc([N+](=O)[O-])cc1	1%	4%	-7%	2%	·	1%
O=C(N/N=C/c1ccncc1)c1ccccc1	6%	41%	?	3%	24%	-3%
c1ccc2sc(NCC3CCCO3)nc2c1 (centres undefined)	?	?	21µM*	2.2µM*	10µM*	1.4µM*
Nc1ccc(CCc2nc3ccccc3o2)cc1	2.9µM*	?	2.7µM*	2.5µM*	13µM*	1.6µM*
c1ccc(-c2cc(N3CCCCCC3)n[nH]2)cc1	16µM*	?	21µM*	?	?	?
CCc1ccc(-c2cc(C(=O)NN3CCOCC3)c3ccccc3n2)cc1	3%	?	4.8µM*	10%	1%	3%
O=C(NCCc1ccccc1)c1ccc2nc(-c3ccco3)c(-c3ccco3)nc2c1	-4%	?	21µM*	0%	-2%	7%
CCC(=O)Nc1nnc(-c2cccs2)s1	?	?	-15%	17%	21%	?
CCCC(=O)c1ccc(N2CCCCCC2)c(F)c1	?	?	8.5µM*	3.2µM*	26%	3.5µM*
Fc1cccc2sc(Nc3nc4cc5c(cc4s3)OCO5)nc12	7.3µM*	?	4.3µM*	4µM*	5µM*	3.2µM*
CCCSCCCNC(=O)c1ccc2c(c1)nc1n2CCCCC1	·	·	15µM*	·	·	·
OCCN(Cc1ccccc1)Cc1nc(CC2CC2)no1	0%	-26%	0%	-3%	·	10%
Clc1cccc(Cl)c1CSc1nnc(-c2ccncc2)s1	5%	?	15µM*	22%	·	14%
Cc1ccc2nc(-c3ccc(N4C(=N)SC5CS(=O)(=O)CC54)cc3)sc2c1 (centres undefined)	?	?	8.5µM*	?	·	2.8µM*
O=C(N/N=C/c1coc2ccc(Cl)cc2c1=O)c1ccc(O)cc1	-20%	?	-1%	-1%	·	0%
O=C(OCC(=O)N1CCOCC1)c1ccccc1OCc1ccccc1	1%	?	24µM*	-1%	·	-4%
COc1ccc(OC)c(C(=O)/C=C/c2cccnc2)c1	0%	?	2%	-7%	·	-8%
CCOc1ccc(NC(=O)CCNS(=O)(=O)c2ccc3c(c2)oc(=O)n3C)cc1	-2%	5%	3%	3%	-1%	0%
CC(C)Oc1cccc(C(=O)N/N=C/c2ccoc2)c1	?	?	11µM*	16%	·	24%
O=C(Cc1nc2ccccc2[nH]1)c1ccc(Cl)cc1	16%	?	6µM*	2.5µM*	·	2.5µM*
SMILES	ELG1 genotox	ELG1 DNA repair	FLuc counter	NPC1 promoter act	SMN2 splice enh	Rab9 prom act
Cc1cc(O)c(C(=O)/C=C/c2ccccc2)c(=O)o1	-3%	-10%	19µM*	2%	·	0%
O=[N+]([O-])c1ccc(O)c(-c2nn[nH]n2)c1	?	?	27µM*	13%	-3%	27%
O=S(=O)(NCc1ccccc1)c1ccc(S(=O)(=O)N(Cc2ccccn2)C2CCCC2)cc1	-9%	21µM*	1%	-7%	-30%	-5%
COc1ccc(N/C=C/C(=O)C(C)(C)C)cc1	10%	2%	12µM*	0%	·	-3%
CCc1ccc([C@@H]2C[C@H]3CN(Cc4ccccc4OC)C(=O)[C@]34CCCN24)cc1	-4%	-14%	2%	-12%	·	5%
Cc1cc(S(=O)(=O)Nc2ccc3ccccc3c2)c(C)s1	-8%	-13%	-1%	-12%	?	-11%
CC(=O)c1ccc(N2CCN(C(=O)/C=C/c3ccc(S(=O)(=O)N4CCOCC4)cc3)CC2)cc1	-4%	?	3%	-14%	-55%	-4%
CC(Oc1cc(F)ccc1[N+](=O)[O-])C(=O)Nc1ccc(S(=O)(=O)N2CCCC2)cc1 (centres undefined)	-5%	?	1%	-8%	0%	0%
CCn1nc(C)c(C(=O)Nc2cc(Oc3cc(C)cc(C)c3)cc([N+](=O)[O-])c2)c1C	-2%	13µM*	3%	-12%	-54%	-10%
CCC(=O)c1ccc2ncccc2c1	7%	14%	?	-3%	24%	2%
Nc1ccc(Cl)cc1[N+](=O)[O-]	·	·	·	·	-2%	·
CCOc1ccc(C(=O)/C=C/c2ccccc2C(F)(F)F)cc1	1%	?	5.4µM*	14%	-11%	10%
COc1ccc(NC(=O)c2csc(Cc3ccccc3)n2)cc1	?	?	6.7µM*	26%	-15%	?
Cc1ccc(-n2ncc3c(NCCCN4CCOCC4)ncnc32)cc1Cl	·	·	9.5µM*	·	·	·
CSc1ccc(NC(=O)NCc2ccccc2)cc1	?	?	?	4.5µM*	·	4.5µM*
Fc1ccc(-c2nnn(Cc3ccccc3Cl)n2)cc1	8%	?	?	14%	·	2%
O=C(CSc1nnc(NC(=O)c2ccccc2)s1)NCc1ccco1	?	?	4.8µM*	2.8µM*	·	3.2µM*
COc1ccc2ccccc2c1/C=N/NC(=O)c1cccc(Br)c1	-7%	-17%	-4%	-2%	22%	-2%
Cc1ccnn1CC(=O)N/N=C/c1c[nH]c2ccccc12	-1%	-8%	-11%	0%	·	0%
Cc1ccc(N2CC(C(=O)OCC(=O)c3ccc(C)c([N+](=O)[O-])c3)CC2=O)cc1 (centres undefined)	-2%	-2%	8%	-3%	·	-8%
O=C(Nc1cccc(NC(=O)c2ccc(-c3ccc(Br)cc3)o2)c1)c1ccccc1	7%	18µM*	2.7µM*	13%	4%	3%

High-throughput results from PubChem BioAssay.
